This is part of a sample that, as a whole, favours compounds with a hit. Of some 83,000 tested, about 20% had one in any assay.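 Interpretation: 100, growth as untreated; towards 0, rising growth inhibition; 0, no net growth; 0 to -100, cell death. Compounds scoring below 10 were considered active.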 Active and inactive are the calls of the source.
Key:
Assay in all cases: NCI-60 one-dose screen, 48 h (100 = growth as untreated, 0 = no growth, -100 = all killed)
Conditions in all cases: 10 µM unless noted
EKVX NSCLC = tested on: EKVX NSCLC
SN12C renal = tested on: SN12C renal
UO-31 renal = tested on: UO-31 renal
TK-10 renal = tested on: TK-10 renal
ACHN renal = tested on: ACHN renal
CAKI-1 renal = tested on: CAKI-1 renal
A498 renal = tested on: A498 renal
CCRF-CEM leukemia = tested on: CCRF-CEM leukemia
MOLT-4 leukemia = tested on: MOLT-4 leukemia
SR leukemia = tested on: SR leukemia

Measured: growth

CCN(CC)c1ccc(C=O)c(OCc2cn(CC(=O)Nc3ccc(Cl)cc3)nn2)c1
inactive: EKVX NSCLC 82.8% | SN12C renal 63.5% | TK-10 renal 83.8% | ACHN renal 24.3% | CAKI-1 renal 57.5% | A498 renal 89.2% | CCRF-CEM leukemia 72.7% | MOLT-4 leukemia 51.9% | SR leukemia 47%
active: UO-31 renal -58.2%

CC(C)NC(=O)c1cc(-c2ccc(NC(=O)Nc3ccc(N4CCOCC4)c(C(F)(F)F)c3)cc2)nc2cccnc12
inactive: EKVX NSCLC 72.7% | SN12C renal 69% | UO-31 renal 48.2% | TK-10 renal 143% | ACHN renal 62.7% | CAKI-1 renal 63.7% | A498 renal 25.6% | CCRF-CEM leukemia 44.3% | SR leukemia 10.2%

Cc1sc2c(c1C)c(=O)nc1c(-c3nc(-c4ccc(F)cc4)no3)n[nH]n12
inactive: EKVX NSCLC 95.2% | SN12C renal 98.2% | UO-31 renal 88.1% | TK-10 renal 122% | ACHN renal 96.5% | CAKI-1 renal 92.8% | A498 renal 98.6% | CCRF-CEM leukemia 104% | SR leukemia 97.6%

COc1ccc(/C=C/C(=O)c2ccc(NC(=O)CSc3nnc(-c4ccc5nc(-c6ccc(Cl)cc6)[nH]c5c4)o3)cc2)cc1
inactive: EKVX NSCLC 103% | SN12C renal 93.4% | UO-31 renal 87.5% | TK-10 renal 136% | ACHN renal 102% | CAKI-1 renal 97.4% | A498 renal 111% | CCRF-CEM leukemia 59.9% | MOLT-4 leukemia 64.4% | SR leukemia 80.5%

O=C(c1ccc(Cl)cc1)C1[C@H](c2ccc(Cl)cc2)[C@@H](c2ccccc2)NC12C(=O)Nc1ccc(Br)cc12 (some centres undefined)
active: SN12C renal -48.8% | SR leukemia -5%
inactive: EKVX NSCLC 43.6% | UO-31 renal 28.5% | TK-10 renal 50.4% | ACHN renal 14.3% | CAKI-1 renal 27.6% | A498 renal 59.2% | CCRF-CEM leukemia 36.8%

COc1cccc(-c2nn(-c3ccccc3)cc2-c2ccnc(N3CCN(C(=O)Nc4ccc(F)cc4)CC3)c2)c1
inactive: EKVX NSCLC 62.1% | SN12C renal 67.4% | UO-31 renal 34.4% | TK-10 renal 92.9% | ACHN renal 67.6% | CAKI-1 renal 49.2% | A498 renal 56.9% | CCRF-CEM leukemia 31.8% | SR leukemia 24.8%

Nc1cc(-c2c[nH]c3ccccc23)nc2cc(-c3c[nH]c4ccccc34)nn12
inactive: EKVX NSCLC 74.5% | SN12C renal 73% | UO-31 renal 44.2% | TK-10 renal 89.4% | ACHN renal 51.6% | CAKI-1 renal 59.4% | A498 renal 42.3% | CCRF-CEM leukemia 45.4% | SR leukemia 14%

COC(=O)C1CCCN(S(=O)(=O)/N=C2\NC(=O)NC2=C(Cl)Cl)C1 (centres undefined)
inactive: EKVX NSCLC 104% | SN12C renal 102% | UO-31 renal 92.2% | TK-10 renal 74.6% | ACHN renal 109% | CAKI-1 renal 102% | CCRF-CEM leukemia 58% | MOLT-4 leukemia 96.3% | SR leukemia 28.6%

CN(C)c1ccc(/C=C2\Cc3c(F)ccc(Br)c3C2=O)cc1
inactive: EKVX NSCLC 80.5% | SN12C renal 98.2% | UO-31 renal 77% | TK-10 renal 140% | ACHN renal 84.8% | CAKI-1 renal 82% | CCRF-CEM leukemia 94.2% | MOLT-4 leukemia 97.7% | SR leukemia 76%

O=C1c2c(c3c4cc(Br)ccc4[nH]c3c3ccc4ccccc4c23)C(=O)N1CCO
active: SR leukemia -6.75%
inactive: EKVX NSCLC 100% | SN12C renal 89.5% | UO-31 renal 78% | TK-10 renal 160% | ACHN renal 73.7% | CAKI-1 renal 69.6% | A498 renal 90.6% | CCRF-CEM leukemia 64.6%

COc1cccc(N2CCN(c3ncnc4c3[nH]c3ccc(F)cc34)C[C@@H]2C)c1
active: EKVX NSCLC -0.593% | SN12C renal -28.2% | UO-31 renal -98.8% | TK-10 renal -31.6% | ACHN renal -12.9% | CAKI-1 renal -28.6% | A498 renal -23.1% | CCRF-CEM leukemia -16.1% | SR leukemia -22.8%

CS(=O)(=O)Nc1ccc(-c2nn(-c3ccc(S(C)(=O)=O)cc3)cc2/C=C/C(=O)c2ccc(NC(=O)CO[N+](=O)[O-])cc2)cc1
inactive: EKVX NSCLC 103% | SN12C renal 109% | UO-31 renal 93.9% | TK-10 renal 112% | ACHN renal 96.1% | CAKI-1 renal 97.7% | A498 renal 110% | CCRF-CEM leukemia 111% | SR leukemia 92.1%

C=C1CC[C@H]2[C@@](C)(CCC3OC(c4ccc(OCc5cn(C6CC(OC(C)=O)C(OC(C)=O)C(COC(C)=O)O6)nn5)cc4)OC[C@]32C)[C@@H]1/C=C/C1=CCOC1=O (some centres undefined)
inactive: EKVX NSCLC 52.3% | SN12C renal 67.5% | UO-31 renal 57.7% | TK-10 renal 119% | ACHN renal 72.7% | CAKI-1 renal 77% | CCRF-CEM leukemia 65.7% | MOLT-4 leukemia 62.1% | SR leukemia 51%

O=C(N/N=C/c1ccc([N+](=O)[O-])s1)c1[nH]c2ccc(Br)cc2c1-c1ccccc1
active: EKVX NSCLC 9.91% | MOLT-4 leukemia 9.21% | SR leukemia 7.33%
inactive: SN12C renal 17.5% | UO-31 renal 46.6% | TK-10 renal 83.3% | ACHN renal 12.7% | CAKI-1 renal 23.6% | CCRF-CEM leukemia 16.1%

Nc1c(C(=O)Nc2ccc(C(F)(F)F)cc2)sc2nc(-c3cnccn3)cc(-c3cccs3)c12
inactive: EKVX NSCLC 76.1% | SN12C renal 94.9% | UO-31 renal 59.5% | TK-10 renal 174% | ACHN renal 43.3% | CAKI-1 renal 16.2% | CCRF-CEM leukemia 84.7% | MOLT-4 leukemia 75.7% | SR leukemia 66.3%

COc1cccc(OC)c1-c1nnn(C)c1C(=S)N1CCN(c2ccc([N+](=O)[O-])cc2Cl)CC1
inactive: EKVX NSCLC 83.6% | SN12C renal 93.6% | UO-31 renal 58.7% | TK-10 renal 105% | ACHN renal 92.2% | CAKI-1 renal 78.9% | CCRF-CEM leukemia 91.7% | MOLT-4 leukemia 78% | SR leukemia 87.1%

Cn1c(SCC(=O)Nc2ccc(-c3nc4ccc([N+](=O)[O-])cc4[nH]3)cc2)nc2ccccc2c1=O
inactive: EKVX NSCLC 84.5% | SN12C renal 91.1% | UO-31 renal 84.7% | TK-10 renal 132% | ACHN renal 65.6% | CAKI-1 renal 45.9% | CCRF-CEM leukemia 86.8% | MOLT-4 leukemia 77.5% | SR leukemia 82.4%

COc1ccc(/C=N/NC(=O)c2[nH]c3ccc(Br)cc3c2-c2ccccc2)o1
inactive: EKVX NSCLC 37.8% | SN12C renal 43.3% | UO-31 renal 46.1% | TK-10 renal 94.5% | ACHN renal 28.1% | CAKI-1 renal 26.3% | CCRF-CEM leukemia 15.4% | MOLT-4 leukemia 17% | SR leukemia 17.7%

Reference: PubChem BioAssay (NCI)
